The text below walks through data of PubChem BioAssay.

“And” between values parts separate entries of the source, which are not always exact repeats. Equal values may be shown once. Records with an inconclusive call do not appear. The source made the active and inactive calls.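 Rule for the calls, unless noted: active = GFP signal, as percent of the solvent control, above the screen mean plus 3 SD, about 149; inconclusive = no reading because the compound's own fluorescence upset strain identification; inactive = the rest.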

A short description of assay [1]: yeast TOR pathway RPL19A-GFP modulators, primary screen, cell-based, S. cerevisiae, multiplex flow cytometry (AID 1862; in the data active = percent of DMSO control GFP below about 86%;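 note: lower values mimic rapamycin by blocking the RPL19A rise seen in DMSO cells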). The note with it: S. cerevisiae RPL19A-GFP strain, flow cytometry fluorescence, 3 h; at 10 µM; stronger effect = lower value.
Assay [2] can be described thus: modulators of MEP2-GFP levels in yeast, primary screen, S. cerevisiae, multiplex flow cytometry (AID 1867;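 active = GFP response, as percent of the DMSO control, above the screen-wide mean plus 3 SD, about 139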;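 note: median GFP channel fluorescence of barcode-gated MEP2-GFP cells measured by flow cytometry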). The note with it: S. cerevisiae MEP2-GFP strain, 3 h, at 10 µM, stronger effect = higher value, 100% means same as DMSO wells.
A short description of assay [3]: modulators of CIT2-GFP expression in yeast, primary screen, S. cerevisiae, GFP fusion, multiplex flow cytometry (AID 1870;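 active = percent response above a set limit, the screen-wide mean plus 3 SD, cut at about 130% in these data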;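 note: barcoded CIT2-GFP strain pooled with four other GFP strains with rapamycin as positive control; median GFP fluorescence per well over plate mean of DMSO wells so 100% = DMSO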). As to conditions: 3 h, at 10 µM, stronger effect = higher value. A general note: A flow cytometer gives signals particle by particle.
The nature of assay [4]: modulators of LAP4-GFP expression in yeast, primary screen, S. cerevisiae, multiplex flow cytometry (AID 1873). The note with it: 3 h, at 10 µM, stronger effect = higher value.
Assay [5] is described as follows: modulators of AGP1-GFP expression in yeast TOR pathway, primary screen, cell-based, multiplex flow cytometry, S. cerevisiae (AID 1887;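 active = GFP signal above the screen-wide mean plus 3 SD, that is over about 124.5% of the solvent control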;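 note: AGP1-GFP fusion strain of S. cerevisiae within a five-strain barcoded multiplex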). The note with it: 3 h, at 10 µM, stronger effect = higher value.
Assay [6] can be described thus: inhibitors of CD8+ T cell-vesicle binding, pilot screen, LFA-1/ICAM-1 modulator project, MLPCN validation set, flow cytometry (AID 2523;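 active = response below a set limit, under 55% cells CD8-positive and vesicle-bound, and CD8 cells' 90th-percentile brightness under 279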;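 for vesicle binding response: mean PE anti-B7-1 fluorescence of CD8+ cells relative to row control; 100% = QL9-loaded vesicles with DMSO vehicle in the same plate row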). The note with it: 2C mouse CD8+ T cells, at 7 µM, stronger effect = lower value; double positive events: measured here: CD8+/vesicle+ event percentage.
Assay [7] concerns the target Integrin beta-1 (Homo sapiens) + Integrin alpha-4 (Homo sapiens) (UniProt P13612+P05556). The experiment in a line: inhibition of HUTS-21 binding to VLA-4, pilot screen, VLA-4 allosteric modulator project, U937 cells, HUTS-21 mAb, flow cytometry, validation set (AID 2674;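 active = inhibition above 50%, about 3 SD of the validation set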;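 note: antibody binding induced by the VLA-4 ligand LDV present at three times its Kd; 0% = LDV ligand with antibody and no compound and 100% = antibody without LDV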). The note with it: HUTS-21 LIBS mAb binding, at 6.7 µM, stronger effect = higher value, binding induced by LDV ligand.

Assay [8] is described as follows: superoxide lowering in aged yeast cells, pilot screen, validation compound set (AID 2706;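 active = superoxide response below 65% of plate, a cut near 3 SD across the whole screen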;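 note: yeast exposed to compound for one week at 30 degrees C before staining; 100% = mean of all compound wells on the same plate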). The note with it: S. cerevisiae aging, superoxide DHE fluorescence; at 10 µM; stronger effect = lower value.
The target of assay [9] is Beta-adrenergic receptor kinase 1 (Homo sapiens) (UniProt P25098). The experiment in a line: GRK2 binders displacing RNA aptamer, biochemical, validation, human GRK2, bead flow cytometry (AID 488806;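 active = aptamer binding inhibition above 30%, about 3 SD of noise from non-fluorescent compounds; inactive = inhibition at or below 30%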). The note with it: bead-bound GRK2, FAM-aptamer displacement, at 10 µM, stronger effect = higher value.
Chain of Beta-adrenergic receptor kinase 1 (Homo sapiens) (P25098 whole entry, looked up): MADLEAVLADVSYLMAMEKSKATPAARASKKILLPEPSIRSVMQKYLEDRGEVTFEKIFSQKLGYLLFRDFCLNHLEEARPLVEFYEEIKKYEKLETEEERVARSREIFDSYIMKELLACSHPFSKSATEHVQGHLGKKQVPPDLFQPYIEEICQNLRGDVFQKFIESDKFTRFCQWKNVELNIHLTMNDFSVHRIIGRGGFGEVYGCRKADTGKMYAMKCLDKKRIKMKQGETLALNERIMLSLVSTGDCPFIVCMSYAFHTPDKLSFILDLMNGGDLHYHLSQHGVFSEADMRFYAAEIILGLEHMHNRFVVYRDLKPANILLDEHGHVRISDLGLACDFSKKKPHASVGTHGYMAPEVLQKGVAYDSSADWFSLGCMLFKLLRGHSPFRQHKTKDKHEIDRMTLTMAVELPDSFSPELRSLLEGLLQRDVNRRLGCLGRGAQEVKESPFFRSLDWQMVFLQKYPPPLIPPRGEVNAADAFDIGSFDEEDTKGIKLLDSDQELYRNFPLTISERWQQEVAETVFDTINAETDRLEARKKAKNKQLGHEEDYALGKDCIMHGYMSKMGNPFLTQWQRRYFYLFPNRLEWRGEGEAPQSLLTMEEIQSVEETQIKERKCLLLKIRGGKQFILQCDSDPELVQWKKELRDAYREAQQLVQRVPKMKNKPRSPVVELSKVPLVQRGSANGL
In assay [10] the target is Beta-2 adrenergic receptor (Homo sapiens) (UniProt P07550). Put plainly: beta2AR agonists driving receptor internalization, pilot screen, cell-based, FAP fluorogen, flow cytometry, validation set (AID 504459;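 active = percent response above 42, roughly 3 SD of non-fluorescent test compounds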;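 note: agonist-driven loss of surface beta2AR via internalization measured by FAP dye flow cytometry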). The note with it: Am2.2-beta2AR cells, FAP surface receptor flow cytometry; at 10 µM; stronger effect = higher value.
Chain of Beta-2 adrenergic receptor (Homo sapiens) (P07550 whole entry, looked up): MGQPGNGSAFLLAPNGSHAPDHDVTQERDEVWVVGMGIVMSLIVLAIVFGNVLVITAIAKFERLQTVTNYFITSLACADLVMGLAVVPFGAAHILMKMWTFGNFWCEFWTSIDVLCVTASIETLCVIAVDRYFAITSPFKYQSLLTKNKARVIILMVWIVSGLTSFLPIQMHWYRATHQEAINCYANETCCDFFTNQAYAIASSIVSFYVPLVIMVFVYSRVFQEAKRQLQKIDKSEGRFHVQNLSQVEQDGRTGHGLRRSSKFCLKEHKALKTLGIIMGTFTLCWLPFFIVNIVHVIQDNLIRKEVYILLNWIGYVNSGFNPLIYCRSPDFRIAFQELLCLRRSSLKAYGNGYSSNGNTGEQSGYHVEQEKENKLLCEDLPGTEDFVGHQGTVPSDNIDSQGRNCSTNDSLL
The target of assay [11] is AP-2 complex subunit beta (Homo sapiens) (UniProt P63010). Put plainly: inhibitors of arrestin peptide binding to AP2, pilot screen, biochemical, validation set, GST-AP2 beads, flow cytometry (AID 504541;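 active = inhibition above 54%, about 3 SD of non-fluorescent compounds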;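 note: AP2 carries R879A mutation and is captured from E. coli lysate; bead-bound FITC arrestin peptide fluorescence measuring arrestin peptide binding to AP2; 0% = DMSO wells and 100% = excess unlabeled arrestin peptide control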). As to conditions: FITC arrestin peptide, at 10 µM, stronger effect = higher value, AP2 beta2 appendage fragment, R879A mutant.
Chain of AP-2 complex subunit beta (Homo sapiens) (P63010 whole entry, looked up, the tested form may be a part, one chain of several): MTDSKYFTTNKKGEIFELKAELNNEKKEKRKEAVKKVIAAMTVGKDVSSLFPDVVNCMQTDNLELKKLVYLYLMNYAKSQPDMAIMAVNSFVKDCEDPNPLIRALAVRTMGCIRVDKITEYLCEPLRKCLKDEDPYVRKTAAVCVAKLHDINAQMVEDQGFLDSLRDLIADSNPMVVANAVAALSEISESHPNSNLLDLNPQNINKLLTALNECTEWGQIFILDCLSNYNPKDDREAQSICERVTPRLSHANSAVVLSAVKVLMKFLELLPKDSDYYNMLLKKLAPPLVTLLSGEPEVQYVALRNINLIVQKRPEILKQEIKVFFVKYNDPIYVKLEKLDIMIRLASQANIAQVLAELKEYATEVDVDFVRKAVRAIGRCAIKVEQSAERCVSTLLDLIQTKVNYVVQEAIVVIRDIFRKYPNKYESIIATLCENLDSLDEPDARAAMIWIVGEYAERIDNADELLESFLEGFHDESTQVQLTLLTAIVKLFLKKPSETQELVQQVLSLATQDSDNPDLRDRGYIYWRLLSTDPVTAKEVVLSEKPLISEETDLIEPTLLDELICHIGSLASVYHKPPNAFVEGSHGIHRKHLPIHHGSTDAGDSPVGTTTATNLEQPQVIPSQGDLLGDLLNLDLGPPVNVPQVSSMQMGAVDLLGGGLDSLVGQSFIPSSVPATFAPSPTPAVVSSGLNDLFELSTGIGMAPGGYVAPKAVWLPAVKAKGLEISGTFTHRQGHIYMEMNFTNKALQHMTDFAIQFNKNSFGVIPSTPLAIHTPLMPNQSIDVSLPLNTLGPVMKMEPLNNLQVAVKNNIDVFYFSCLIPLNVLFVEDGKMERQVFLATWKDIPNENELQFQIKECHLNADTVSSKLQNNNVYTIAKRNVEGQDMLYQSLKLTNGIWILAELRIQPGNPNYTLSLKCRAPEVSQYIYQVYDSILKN
The nature of assay [12]: yeast V-ATPase proton transport modulators, S. cerevisiae, pHLuorin, HTS validation (AID 504600; in the data active = response above about 15%;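 note: plate controls were DMSO for no effect and reference compound for full effect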). The note with it: S. cerevisiae pHLuorin cytosolic pH, at 10 µM, stronger effect = higher value.
The subject of assay [13] is anti-desmoglein-3 scFv antibody binding to human DSG3. The experiment in a line: inhibitors of anti-DSG3 scFv binding to DSG3, pilot screen, biochemical, validation compound set, bead-based, flow cytometry (AID 588368;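 active = binding below the plate cutoff, the plate median minus 3 SD, with a reading above zero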;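 note: signal is the median channel fluorescence of bead-bound GFP antibody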). The note with it: Protein G beads, DSG3-Fc, scFv-GFP binding, at 10 µM, stronger effect = lower value.
Assay [14] can be described thus: inhibitors of fungal efflux pumps CDR1, CDR2, MDR1, pilot screen, validation compound set, multiplex, phenotypic (AID 588506;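 active = efflux inhibition above 0.42, the validation set average plus 4 SD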;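 note: Nile Red retained in cells so higher fluorescence means more efflux inhibition; 0 = negative control wells and 1 = enniatin B 25 µM full block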). The note with it: S. cerevisiae pump-expressing triplex, Nile Red efflux flow cytometry; at 10 µM; stronger effect = higher value; the pumps come from Candida albicans.
Assay [15] addresses ATP-binding cassette sub-family B member 6 (Homo sapiens) (UniProt Q9NP58). The experiment in a line: ABCB6 transporter inhibitors, pilot screen, K562-ABCB6 cells, flow cytometry, validation set (AID 588550;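 active = inhibition above the screen-wide mean plus 3 SD, about 51%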;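 note: 0% = DMSO wells and 100% = benzethonium chloride 70 µM positive control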). The note with it: K562-ABCB6 porphyrin accumulation, 1 h, at 10 µM, stronger effect = higher value.
The nature of assay [16]: promoters of myeloid differentiation in arrested cells, primary screen, cell-based, GFP/MAC1 double positive, flow cytometry, validation set (AID 588685;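 active = differentiation response of at least 50%, scaled between solvent and reference control, from cells with both markers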;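 note: compound exposure lasts four days before antibody staining and flow analysis; 0% = DMSO wells and 100% = 5 µM fulvestrant positive control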). As to conditions: ER-HoxA9 marrow cells, stronger effect = higher value, normalized: vehicle 0, fulvestrant 100.

Chain of ATP-binding cassette sub-family B member 6 (Homo sapiens) (Q9NP58 whole entry, looked up): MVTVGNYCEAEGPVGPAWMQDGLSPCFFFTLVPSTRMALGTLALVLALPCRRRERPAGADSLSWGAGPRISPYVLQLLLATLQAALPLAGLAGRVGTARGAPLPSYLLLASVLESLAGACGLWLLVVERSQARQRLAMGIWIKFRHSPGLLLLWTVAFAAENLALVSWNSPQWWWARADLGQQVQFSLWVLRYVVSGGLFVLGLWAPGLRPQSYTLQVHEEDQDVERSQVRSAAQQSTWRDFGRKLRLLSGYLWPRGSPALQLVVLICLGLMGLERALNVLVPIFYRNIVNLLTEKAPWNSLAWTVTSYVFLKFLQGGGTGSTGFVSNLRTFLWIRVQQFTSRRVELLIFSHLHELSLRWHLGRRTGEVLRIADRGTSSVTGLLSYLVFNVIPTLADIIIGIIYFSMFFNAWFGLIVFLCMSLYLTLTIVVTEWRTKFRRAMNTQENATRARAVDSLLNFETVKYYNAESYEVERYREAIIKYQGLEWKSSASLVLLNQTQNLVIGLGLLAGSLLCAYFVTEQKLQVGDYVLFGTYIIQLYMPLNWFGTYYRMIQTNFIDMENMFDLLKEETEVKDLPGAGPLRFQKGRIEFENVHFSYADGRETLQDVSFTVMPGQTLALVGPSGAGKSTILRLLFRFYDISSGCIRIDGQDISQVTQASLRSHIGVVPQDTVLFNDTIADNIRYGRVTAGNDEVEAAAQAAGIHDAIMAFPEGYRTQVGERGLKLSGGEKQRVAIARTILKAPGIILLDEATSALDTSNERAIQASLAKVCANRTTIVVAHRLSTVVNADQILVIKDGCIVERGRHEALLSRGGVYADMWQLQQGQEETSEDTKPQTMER
Chain of Integrin beta-1 (Homo sapiens) + Integrin alpha-4 (Homo sapiens) (P05556 whole entry, looked up): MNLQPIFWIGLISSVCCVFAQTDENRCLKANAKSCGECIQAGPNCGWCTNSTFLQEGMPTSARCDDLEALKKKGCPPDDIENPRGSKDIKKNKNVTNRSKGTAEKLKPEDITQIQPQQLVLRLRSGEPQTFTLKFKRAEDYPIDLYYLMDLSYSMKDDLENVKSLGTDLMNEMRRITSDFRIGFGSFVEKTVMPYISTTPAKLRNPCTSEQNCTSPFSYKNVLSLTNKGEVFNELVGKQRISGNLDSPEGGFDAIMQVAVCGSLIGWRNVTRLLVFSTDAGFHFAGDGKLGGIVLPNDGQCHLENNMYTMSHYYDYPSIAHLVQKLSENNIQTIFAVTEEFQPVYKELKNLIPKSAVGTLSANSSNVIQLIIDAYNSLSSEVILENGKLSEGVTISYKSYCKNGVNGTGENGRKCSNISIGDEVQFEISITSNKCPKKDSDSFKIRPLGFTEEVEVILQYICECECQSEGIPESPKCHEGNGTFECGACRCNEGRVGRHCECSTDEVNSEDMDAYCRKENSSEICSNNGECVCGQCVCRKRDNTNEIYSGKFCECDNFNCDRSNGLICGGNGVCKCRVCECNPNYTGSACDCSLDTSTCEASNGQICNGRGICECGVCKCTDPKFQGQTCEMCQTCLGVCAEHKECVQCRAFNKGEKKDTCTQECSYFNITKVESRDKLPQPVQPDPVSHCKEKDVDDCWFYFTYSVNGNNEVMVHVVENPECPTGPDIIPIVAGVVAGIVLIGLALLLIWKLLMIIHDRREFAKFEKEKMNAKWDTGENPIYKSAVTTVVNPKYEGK
Chain of Integrin beta-1 (Homo sapiens) + Integrin alpha-4 (Homo sapiens) (P13612 whole entry, looked up): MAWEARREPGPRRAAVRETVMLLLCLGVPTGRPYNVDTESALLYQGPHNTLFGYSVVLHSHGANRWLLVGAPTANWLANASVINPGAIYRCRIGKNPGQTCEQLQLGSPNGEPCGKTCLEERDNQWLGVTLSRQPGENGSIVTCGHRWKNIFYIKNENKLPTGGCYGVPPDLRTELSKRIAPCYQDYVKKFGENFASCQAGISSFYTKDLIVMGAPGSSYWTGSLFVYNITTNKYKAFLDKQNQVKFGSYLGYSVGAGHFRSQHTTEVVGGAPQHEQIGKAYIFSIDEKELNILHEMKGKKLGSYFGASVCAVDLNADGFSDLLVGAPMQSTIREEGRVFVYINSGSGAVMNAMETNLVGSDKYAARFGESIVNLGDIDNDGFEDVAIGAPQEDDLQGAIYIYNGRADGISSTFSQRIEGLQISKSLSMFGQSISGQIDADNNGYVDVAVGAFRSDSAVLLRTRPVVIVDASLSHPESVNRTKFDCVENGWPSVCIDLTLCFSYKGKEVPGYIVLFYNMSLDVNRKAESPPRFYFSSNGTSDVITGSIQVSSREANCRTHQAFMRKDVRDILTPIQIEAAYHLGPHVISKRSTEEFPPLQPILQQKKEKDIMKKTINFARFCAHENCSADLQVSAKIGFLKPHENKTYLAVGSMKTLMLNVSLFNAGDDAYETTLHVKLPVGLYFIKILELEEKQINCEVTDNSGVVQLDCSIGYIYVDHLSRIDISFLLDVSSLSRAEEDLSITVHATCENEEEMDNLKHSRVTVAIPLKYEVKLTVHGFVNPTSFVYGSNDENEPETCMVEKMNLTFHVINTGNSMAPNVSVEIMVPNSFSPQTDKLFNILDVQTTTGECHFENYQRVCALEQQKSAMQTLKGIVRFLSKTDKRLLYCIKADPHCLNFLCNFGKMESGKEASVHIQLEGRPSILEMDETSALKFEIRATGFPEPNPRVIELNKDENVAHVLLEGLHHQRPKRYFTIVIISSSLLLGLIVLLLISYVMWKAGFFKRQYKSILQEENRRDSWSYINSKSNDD

In the case of `O=C1Cc2ccccc2C(c2ccccc2)N1` (centres undefined), the percent of DMSO control GFP in assay [1] is 98.8% (inactive). Moreover, the GFP response vs DMSO in assay [2] was 108% (inactive); in [4], 90.1% (inactive). Also, the percent response of DMSO control in [3] is 101% (inactive). The GFP response, % of DMSO in assay [5] was 102% (inactive). Also, the double positive events in assay [6] was found to be 64.9%. Also, the vesicle binding response in [6] was 449% (inactive). The inhibition (usually the relative decrease from the control value, in per cent) in assay [7] was -19.1% (inactive); in [11], 56.3% (active); in assay [15], 9% (inactive). Further, in assay [8], the superoxide response (% of plate) is 112% (inactive). Also, the aptamer binding inhibition in assay [9] was -3% (inactive). The response in assay [10] was -4.45% (inactive); in assay [12], -7.51% (inactive). Further, in assay [13], the binding (% of control) is 95.9% (inactive). In addition, in [14], the efflux inhibition (fraction of control) is 0.11 (inactive). In addition, the differentiation response in assay [16] is 53% (active).

As to `O=C(c1ccc(Cl)cc1)C1CCCN(C(=O)/C=C/c2ccccn2)C1` (centres undefined), the percent of DMSO control GFP in assay [1] was 92.4% (inactive). Besides, the GFP response vs DMSO in assay [2] was 102% (inactive); in [4], 137% (inactive). For the same compound, the percent response of DMSO control in assay [3] was 97.7% (inactive). For the same compound, the GFP response, % of DMSO in assay [5] was 115% (inactive). The double positive events in assay [6] was 57.5%. Also, in assay [6], the vesicle binding response is 280% (inactive). The inhibition in assay [7] was -1.12% (inactive); in assay [11] it was -19.4% (inactive); in [15], -2% (inactive). The superoxide response (% of plate) in assay [8] is 91.6% (inactive). Also, the aptamer binding inhibition in assay [9] is -3% (inactive). In addition, the response in assay [10] was -44.8% (inactive); in [12], 2.11% (inactive). Further, the binding (% of control) in assay [13] is 106% (inactive). In [14], the efflux inhibition (fraction of control) is 0 (inactive). Moreover, in assay [16], the differentiation response is -1.05% (inactive).

In the case of `CC1(C)S[C@@H]2[C@H](NC(=O)[C@H](N)c3ccccc3)C(=O)N2[C@H]1C(=O)O`, the percent of DMSO control GFP in assay [1] was 94.2% (inactive) and 101% (inactive). Further, the GFP response vs DMSO was 112% (inactive) and 102% (inactive) in [2]; 73.2% (inactive) and 108% (inactive) in assay [4]. Also, the percent response of DMSO control in assay [3] was 110% (inactive) and 102% (inactive). Also, the GFP response, % of DMSO in assay [5] was 93.1% (inactive) and 112% (inactive). In assay [6], the double positive events is 68.4% and 59.6%. Also, the vesicle binding response in assay [6] is 234% (inactive) and 191% (inactive). For the same compound, the inhibition in assay [7] was 6.46% (inactive) and 15.1% (inactive); in assay [11], 0.2% (inactive) and -9.24% (inactive); in [15], 4% (inactive) and 0% (inactive). Further, in assay [8], the superoxide response (% of plate) is 95.9% (inactive) and 95% (inactive). The aptamer binding inhibition in assay [9] was 4% (inactive) and 7% (inactive). For the same compound, the response is -4.57% (inactive) and -17.9% (inactive) in [10]; 4.43% (inactive) and -37.5% (inactive) in assay [12]. Also, the binding (% of control) in [13] was 108% (inactive) and 102% (inactive). Further, the differentiation response in [16] was -1.64% (inactive) and -7.94% (inactive).

`O=C(O)CCC(=O)c1ccc(-c2ccccc2)cc1`: the percent of DMSO control GFP in [1] was 102% (inactive). Besides, the GFP response vs DMSO in [2] is 102% (inactive); in [4], 125% (inactive). In addition, the percent response of DMSO control in assay [3] is 102% (inactive). In addition, the GFP response, % of DMSO in assay [5] was 108% (inactive). The double positive events in assay [6] stood at 65.4%. Moreover, the vesicle binding response in assay [6] is 245% (inactive). For the same compound, the inhibition in assay [7] is -9.13% (inactive); in [11], 10.7% (inactive); in assay [15], 0% (inactive). In assay [8], the superoxide response (% of plate) was 99.8% (inactive). In assay [9], the aptamer binding inhibition is -1% (inactive). The response in [10] is 11.2% (inactive); in assay [12], -4.64% (inactive). Further, in assay [13], the binding (% of control) is 103% (inactive). The efflux inhibition (fraction of control) in assay [14] was 0.36 (inactive). In addition, the differentiation response in assay [16] was -11.9% (inactive).

Consider `C[C@H](CCC(=O)O)[C@H]1CC[C@H]2[C@@H]3C(=O)C[C@@H]4CC(=O)CC[C@]4(C)[C@H]3CC(=O)[C@]12C`, for which the percent of DMSO control GFP in assay [1] was 99.3% (inactive). Further, the GFP response vs DMSO in [2] is 105% (inactive); in assay [4] it was 120% (inactive). Also, the percent response of DMSO control in assay [3] is 101% (inactive). The GFP response, % of DMSO in [5] was 119% (inactive). For the same compound, in assay [6], the double positive events turned out to be 57.7%. In addition, in [6], the vesicle binding response is 220% (inactive). The inhibition in assay [7] is 22.7% (inactive); in assay [11] it was 10.1% (inactive); in assay [15], 0% (inactive). In [8], the superoxide response (% of plate) was 95.4% (inactive). The aptamer binding inhibition in [9] was 4% (inactive). In addition, the response was -23.4% (inactive) in assay [10] and -2.4% (inactive) in assay [12]. Moreover, in assay [13], the binding (% of control) is 109% (inactive). Further, the efflux inhibition (fraction of control) in assay [14] was -0.09 (inactive). Besides, in assay [16], the differentiation response was -11.9% (inactive).
